In PubChem BioAssay (Tox21):
Records with an inconclusive call do not appear. Unmarked numbers belong to inactive results. Activity calls are given as the source filed them. Calls come from the whole dose curve; as a rule, active = well fitted activation curve with a large enough effect in the repeat runs; inconclusive = weak or mixed curves; inactive = flat fitted curve, though single readings scatter.
% is set by controls: 0 for no effect and ±100 for the full control effect; potency is the fitted concentration of half-maximal effect.

Test: A CellTox Green Cytotoxicity Assay to monitor cytotoxicity in HEK293 cells - 16 hour (AID 1224888); note: nearly all actives have a fitted effect of over 35% in size
Conditions: CellTox Green fluorescence; series mostly up to 76.8 µM; activity change: at the top concentration
Source text: National Center for Advancing Translational Sciences [NCATS]
NIH Chemical Genomics Center [NCGC]
U.S. Environmental Protection Agency [EPA]
National Institutes of Environmental Health Sciences [NIEHS]
National Toxicology Program [NTP]
Cell-based models are critical for drug discovery. Determining the natural cytotoxic effects resulting from test compounds is an essential research activity. A CellTox Green Cytotoxicity Assay to monitor cytotoxicity in real time of continues cell culture during 40 hours of the compound treatment was used to screen Tox21 10K library compounds in Hek293 cells. CellTox Green Cytotoxicity Assay is a nonlytic, homogeneous, biofluorescent method to measure cytotoxicity in cell culture after experimental manipulation. The assay system uses a proprietary asymmetric cyanine dye that is excluded from viable cells but preferentially stains the dead cell's DNA. […] Viable cells produce no appreciable increases in fluorescence. Therefore, the fluorescence signal produced by the binding interaction with dead cell DNA is proportional to cytotoxicity.
The mixture of Hek293 cell suspension and reagents were dispensed at 600cells/6 ul/well in 1536-well tissue culture treated black solid bottom plates using a Multidrop dispenser. After the assay plates were incubated at a 37 C/5% CO2 incubator for 5 hours, 23 nL of compounds dissolved in DMSO, positive and negative controls was transferred to the assay plate by a pintool work station. The plates were incubated at 37 C for 40 hours. The fluorescence intensity were measured at 0h, 8h, 16h, 24h, 32h and 40h time points using ViewLux plate reader during compound treatment.
With Nc1ncnc2c1ncn2[C@H]1CC[C@@H](CO)O1 the “activity change” value was -6.87%. With C[C@H]1c2cccc(O)c2C(O)=C2C(=O)[C@]3(O)C(O)=C(C(N)=O)C(=O)[C@@H](N(C)C)[C@@H]3[C@@H](O)[C@@H]21 the “activity change” value was 6.21% [at 35.3 µM, hits give high values]. In the case of CC(O)c1ccccc1 (stereo not given), the “activity change” value is reported as -3.51%. For CC1(C)[C@H](C(=O)O)N2C(=O)C[C@H]2S1(=O)=O, the “activity change” value was 1.35% [at 35.3 µM, hits give high values]. With CCCC(C(=O)OCCN(CC)CC)(c1ccccc1)c1ccccc1 the “activity change” value was 24.9% [at 35.3 µM, hits give high values]. With CC(=O)OCC(=O)NCCCOc1cccc(CN2CCCCC2)c1 the “activity change” value was -1.68% [at 35.3 µM, hits give high values]. With CN1C(C(=O)Nc2ccccn2)=C(O)c2sccc2S1(=O)=O the “activity change” value was 4.42% [at 35.3 µM, hits give high values]. For CCCCN(CCCC)C(C(N)=O)c1ccc(OC)cc1 (stereo not given), the “activity change” value was -10.1% [at 35.3 µM, hits give high values]. For Cc1[nH]cnc1CN1CCc2c(c3ccccc3n2C)C1=O, the “activity change” value was 7.04% [at 35.3 µM, hits give high values]. For CC1(C)S[C@@H]2[C@H](NC(=O)C(c3ccccc3)S(=O)(=O)O)C(=O)N2[C@H]1C(=O)O (stereo not given in full), the “activity change” value was 0.211% [at 35.3 µM, hits give high values]. With NCCNCCO the “activity change” value was -6.05%. With O=C(Nc1cccc2c(=O)cc(-c3nn[nH]n3)oc12)c1ccc(OCCCCc2ccccc2)cc1 the “activity change” value was 23.5% [at 35.3 µM, hits give high values]. With Oc1cc2c(cc1O)[C@H]1c3ccc(O)c(O)c3OC[C@@]1(O)C2 the Potency was 49.6 µM (active). In the case of COC(=O)CS, the “activity change” value is reported as -2.63%. In the case of CC(=O)OCCN(CCOC(C)=O)c1ccc(N=Nc2ccc([N+](=O)[O-])cc2C#N)cc1, the “activity change” value is reported as -19.4%. With Oc1cccc(O)c1O the “activity change” value was -8.16%. With CC(=O)NC1(c2cccc(F)c2)CCN(CC[C@@]2(c3ccc(Cl)c(Cl)c3)CN(c3ccccc3)C(=O)CO2)CC1 the “activity change” value was 3.16%. For Cc1cccc(N(C)C(=S)Oc2ccc3c(c2)CCC3)c1, the “activity change” value was -7.77% [at 35.3 µM, hits give high values]. In the case of CCN(CC)CCNC(=O)COc1ccc(OC)cc1, the “activity change” value is reported as 1.42% [at 35.3 µM, hits give high values]. For COc1ccccc1NC(=O)c1cc2ccccc2cc1O, the “activity change” value was -6.86%. In the case of O=C(/C=C/c1ccccc1)OCCc1ccccc1, the “activity change” value is reported as 6.2%. With CC(CC1c2ccccc2CCc2ccccc21)CN(C)C (stereo not given) the “activity change” value was 9.91% [at 35.3 µM, hits give high values]. In the case of OC(CCN1CCCC1)(c1ccccc1)C1CCCCC1 (stereo not given), the “activity change” value is reported as 0.167% [at 35.3 µM, hits give high values]. In the case of O=C1c2ccccc2C(=O)C1c1ccc(Br)cc1, the “activity change” value is reported as -14.6% [at 35.3 µM, hits give high values]. With C=CC(=O)OCC1CC2CC1C1CCC(COC(=O)C=C)C21 (stereo not given) the “activity change” value was 15%. For Cc1cc2c(OCC(CNC(C)(C)C)OC(=O)c3ccccc3)cccc2[nH]1 (stereo not given), the “activity change” value was 4.64% [at 35.3 µM, hits give high values]. In the case of CCCCN(CCN(CCCC)C(=O)N1CCOCC1)C(=O)N1CCOCC1, the “activity change” value is reported as 3.35% [at 35.3 µM, hits give high values]. In the case of C=CCc1ccccc1OCC(O)CNC(C)C (stereo not given), the “activity change” value is reported as 6.52% [at 35.3 µM, hits give high values]. With Cc1ccc(OC(=O)c2ccccc2O)cc1 the “activity change” value was 18.1%. For CCCCCC#CC(=O)OC, the “activity change” value was 1.12%. With CC(C)Nc1cccnc1N1CCN(C(=O)c2cc3cc(NS(C)(=O)=O)ccc3[nH]2)CC1 the “activity change” value was -11.6% [at 35.3 µM, hits give high values]. With CCC1NC(=O)c2cc(S(N)(=O)=O)c(Cl)cc2N1 (stereo not given) the “activity change” value was -11% [at 35.3 µM, hits give high values]. In the case of COc1cc(Nc2c(C#N)cnc3cc(OCCCN4CCN(C)CC4)c(OC)cc23)c(Cl)cc1Cl, the “activity change” value is reported as 6.68% [at 35.3 µM, hits give high values]. For CCC1CO1 (stereo not given), the “activity change” value was 1.15%. In the case of CN1CCCC(n2nc(Cc3ccc(Cl)cc3)c3ccccc3c2=O)CC1 (stereo not given), the “activity change” value is reported as 14.5% [at 35.3 µM, hits give high values]. With CN1C[C@H](C(=O)N[C@]2(C)O[C@@]3(O)[C@@H]4CCCN4C(=O)[C@H](Cc4ccccc4)N3C2=O)C[C@@H]2c3cccc4[nH]cc(c34)C[C@H]21 the “activity change” value was -1.88% [at 35.3 µM, hits give high values]. For COc1ccc(OC(=O)N(CC(=O)O)Cc2ccc(OCCc3nc(-c4ccccc4)oc3C)cc2)cc1, the “activity change” value was 4.74% [at 35.3 µM, hits give high values]. In the case of CCCCCCNC(=O)n1cc(F)c(=O)[nH]c1=O, the “activity change” value is reported as -3.81% [at 35.3 µM, hits give high values]. In the case of CCc1ccccc1, the “activity change” value is reported as -0.113%. In the case of CC1CC(OC(=O)C(O)c2ccccc2)CC(C)(C)N1C (stereo not given), the “activity change” value is reported as 5.55% [at 35.3 µM, hits give high values].
